# Where “and” joins values, the source holds several entries; their conditions need not be identical. Identical values can stand only once. Inconclusive results are not listed. The source holds several records for some structures; these can differ, active in one and inactive in another. Calls of active or inactive are those of the source. The call rests on the fitted dose curve; in most records, active means well fitted curve in the direction sought with a large enough effect; inconclusive means small, poorly fitted or top-dose-only effect, or another doubt; inactive means no such curve, though single readings can be large; an effect the other way counts as inactive or inconclusive.
# Assays:
# [1] = Viability qHTS for spleen associated tyrosine kinase inhibitor (SYKi) naive MV4-11 cells (AID 1963823); further: nearly all actives have a fitted effect of over 40% in size
# How it was run: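 Luminescence from CellTiter-Glo, developed 10 min at room temperature, gave viability of MV4-11 cells never exposed to SYK inhibitor. Cells (500/well) had been incubated with compounds for 72 hr under standard culture conditions.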
# [2] = Viability qHTS for spleen associated tyrosine kinase inhibitor (SYKi) drug resistant MV4-11 cells (AID 1963824); further: nearly all actives have a fitted effect of over 35% in size
# How it was run: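 CellTiter-Glo luminescence, read 10 min after reagent addition, reports viability after a 72 hr compound exposure. Cells are an MV4-11 line made resistant to SYK inhibition, seeded at 500 per well onto compound-containing plates.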
# [3] = Quantitative highthroughput screen to assess conditional lethalithy of NOMO1 cells grown in RPMI1640 with untreated serum (RPMI+s) (AID 1963876); further: nearly all actives have a fitted effect of over 35% in size;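 on Viability: 100% = DMSO wells and 0% = empty wells without cells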
# How it was run: (§1)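 Each medium arm—HPLM with 10% dialyzed FBS, or RPMI1640 with 5 mM glucose and 10% untreated or dialyzed FBS—was screened against an 11-point, 3-fold compound titration for 48 h at 37 °C, with CellTiter-Glo luminescence as endpoint.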
# [4] = Quantitative highthroughput screen to assess conditional lethalithy of P12 Ichikawa cells grown in Human Plasma-Like Medium with dialyzed fetal bovine serum (HPLM+ds) (AID 1963879); conditions: Potency: viability; further: nearly all actives have a fitted effect of over 35% in size; on Viability: series mostly up to about 46 µM
# How it was run: as §1
# [5] = Quantitative highthroughput screen to assess conditional lethalithy of SEM cells grown in Human Plasma-Like Medium with dialyzed fetal bovine serum (HPLM+ds) (AID 1963882); further: nearly all actives have a fitted effect of over 35% in size; on Viability: series mostly up to about 46 µM
# How it was run: as §1
# [6] = Quantitative highthroughput screen to assess conditional lethalithy of SEM cells grown in RPMI1640 with unreated serum (RPMI+s) (AID 1963883); further: nearly all actives have a fitted effect of over 35% in size;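 on Viability: 100% = DMSO wells and 0% = empty wells without cells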
# How it was run: as §1
# [7] = Quantitative highthroughput screen to assess conditional lethalithy of SEM cells grown in RPMI1640 with dialyzed fetal bovine serum (RPMI+ds) (AID 1963884); further: nearly all actives have a fitted effect of over 35% in size;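 on Viability: series mostly up to about 46 µM; 100% = DMSO control wells and 0% = empty wells without cells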
# How it was run: as §1
# [8] = Cellular viability qHTS for adrenocortical cancer (ACC) cell line SW-13 (AID 1963989); conditions: SW-13 ACC cells viability, CellTiter-Glo, 48 h; activity (max response): stronger effect = lower value; further: nearly all actives have a fitted effect of over 65% in size;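 on activity (max response): cells grown in serum-free medium with ITS supplement; on the % scale 0 is the no-effect control and ±100 the full control effect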
# How it was run: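 Here, serum-free SW-13 cultures were dosed up to 46 uM. Following 48 h, ATP-dependent luminescence (CellTiter-Glo) reported viable cells, and logistic modeling produced IC50 values.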
# [9] = Cellular viability qHTS for adrenocortical cancer (ACC) cell line NCI-H295R (AID 1963990); further: nearly all actives have a fitted effect of over 60% in size
# How it was run: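 Viability of NCI-H295R after 48 h of treatment (final up to 46 uM) measured through cellular ATP luminescence.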
# [10] = Quantitative highthroughput screen to assess conditional lethalithy of NOMO1 cells grown in Human Plasma-Like Medium with dialyzed fetal bovine serum (HPLM+ds) (AID 1963878); further: nearly all actives have a fitted effect of over 35% in size;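 on Viability: 100% = DMSO wells and 0% = empty wells on each plate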
# How it was run: as §1
# [11] = Quantitative highthroughput screen to assess conditional lethalithy of P12 Ichikawa cells grown in RPMI1640 with dialyzed fetal bovine serum (RPMI+ds) (AID 1963880); conditions: Potency: P12-Ichikawa viability; further: nearly all actives have a fitted effect of over 35% in size;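 on Viability: 100% = DMSO wells and 0% = empty wells on each plate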
# How it was run: as §1
# [12] = Quantitative highthroughput screen to assess conditional lethalithy of P12 Ichikawa cells grown in RPMI1640 with untreated serum (RPMI+s) (AID 1963881); conditions: Potency: viability; further: nearly all actives have a fitted effect of over 35% in size;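 on Viability: series mostly up to about 46 µM; 100% = DMSO wells and 0% = empty wells without cells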
# How it was run: as §1
# [13] = Quantitative highthroughput screen to assess conditional lethalithy of NOMO1 cells grown in RPMI1640 with dialyzed fetal bovine serum (RPMI+ds) (AID 1963877); further: nearly all actives have a fitted effect of over 30% in size;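 on Viability: series mostly up to about 46 µM; 100% = DMSO control wells and 0% = empty wells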
# How it was run: as §1
# Potency means the concentration at half of the fitted maximal effect.
SMILES,Potency [1],Potency [2],Potency [3],Potency [4],Potency [5],Potency [6],Potency [7],activity (max response) [8],Potency [9],Potency [10],Potency [11],Potency [12],Potency [8],Potency [13]
CCC[C@H](N[C@@H](C)C(=O)N1[C@@H]2CCCC[C@H]2C[C@H]1C(=O)O)C(=O)OCC,inactive,inactive,13.2 µM (active),inactive,inactive,inactive,inactive,2.75% (inactive),inactive,–,–,–,–,–
CC[C@H](C)C(=O)O[C@H]1C[C@@H](C)C=C2C=C[C@H](C)[C@H](CC[C@@H]3C[C@@H](O)CC(=O)O3)[C@H]21,8.33 µM (active),2.66 µM (active) and 3.17 µM (active) and 4.68 µM (active),inactive,–,inactive,–,inactive,-5.87% (inactive),inactive and 17.8 µM (active),14.8 µM (active),–,–,–,–
COc1cc2ncn(-c3cc(OCc4ccccc4C(F)(F)F)c(C(N)=O)s3)c2cc1OC,355 nM (active) and 662 nM (active),282 nM (active) and 263 nM (active),2.64 µM (active),–,–,2.09 µM (active),2.64 µM (active),–,–,–,2.35 µM (active),2.09 µM (active),1.26 µM (active),–
CCOc1cc(N2CCC(O)CC2)ccc1Nc1ncc2c(n1)N(C)c1ccccc1C(=O)N2C,1.86 µM (active),1.03 µM (active),0.332 µM (active),2.09 µM (active),20.9 µM (active),16.6 µM (active),16.6 µM (active),–,10 µM (active),–,3.32 µM (active),2.35 µM (active),15.8 µM (active),–
Cc1cc(C(=O)N2CCN(c3cccc(Cl)c3)CC2)n(-c2ccccc2)n1,1.46 µM (active),1.46 µM (active),7.43 µM (active),1.48 µM (active),–,2.64 µM (active),1.87 µM (active),–,0.447 µM (active),–,2.96 µM (active),3.32 µM (active),0.355 µM (active),–
CCCCCNC(=O)N1CCC(CN(Cc2ccc(Cl)cc2)Cc2ccc([N+](=O)[O-])s2)C1 (centres undefined),20.9 µM (active),13.2 µM (active),inactive,inactive,–,–,–,–,28.2 µM (active),–,inactive,–,–,–
COc1cc2c(cc1-c1c(C)noc1C)ncc1[nH]c(=O)n([C@H](C)c3ccccn3)c12,0.206 µM (active),0.259 µM (active),3.32 µM (active),5.9 µM (active),–,1.87 µM (active),1.48 µM (active),-16.6% (inactive),–,–,–,–,–,–
CC(C(=O)O)c1ccc2c(c1)CC(=O)c1ccccc1S2 (centres undefined),inactive,inactive,7.43 µM (active),–,inactive,inactive,inactive,-16.4% (inactive) and 14.9% (inactive),inactive,–,10.5 µM (active),9.35 µM (active),–,–
CCOC(=O)C1=C(C)NC2=C(C(=O)CC(C)(C)C2)C1c1ccc(-c2ccccc2)cc1 (centres undefined),23.5 µM (active),18.4 µM (active) and 18.6 µM (active),inactive,inactive,18.7 µM (active),–,–,-12.6% (inactive),10 µM (active),–,inactive,inactive,–,–
CN1CCC(=C2c3ccccc3CCc3sccc32)CC1,14.8 µM (active),18.6 µM (active),inactive,inactive,–,inactive,–,–,–,–,–,inactive,–,–
CC1(C)[C@H](C(=O)O)N2C(=O)C[C@H]2S1(=O)=O,inactive,inactive,8.33 µM (active),inactive,inactive,inactive,inactive,9.85% (inactive),inactive,–,inactive,inactive,–,–
Cc1ccccc1N1C(=O)c2cc(S(N)(=O)=O)c(Cl)cc2NC1C (centres undefined),inactive,inactive,inactive,inactive,inactive,inactive,inactive,17.3% (inactive),inactive,–,inactive,inactive,–,–
CCC(=O)O[C@]1(C(=O)SCF)[C@H](C)C[C@H]2[C@@H]3C[C@H](F)C4=CC(=O)C=C[C@]4(C)[C@@]3(F)[C@@H](O)C[C@@]21C,3.3 nM (active) and 8.3 nM (active),1.18 µM (active),inactive,–,–,–,–,0.482% (inactive) and -2.88% (inactive),–,inactive,–,–,–,–
Nc1[nH]c(=O)ncc1F,inactive,inactive,inactive,inactive,inactive,inactive,inactive,6.88% (inactive),inactive,–,inactive,inactive,–,–
Nc1ccc(C(=O)c2cc3c(ccc4ccccc43)[nH]2)cc1,4.28 µM (active),4.81 µM (active),14.8 µM (active),2.96 µM (active),2.96 µM (active),–,2.96 µM (active),–,2.51 µM (active),–,5.9 µM (active),3.32 µM (active),–,–
O=c1[nH]nc(Sc2ncc([N+](=O)[O-])s2)n1-c1ccc2c(c1)OCCO2,2.35 µM (active),2.35 µM (active),–,14.8 µM (active),8.33 µM (active),7.43 µM (active),8.33 µM (active),–,6.31 µM (active),9.35 µM (active),9.35 µM (active),8.33 µM (active),17.8 µM (active),8.33 µM (active)
Cc1cc(C(C)Nc2ccccc2)c2nc(N3CCOCC3)cc(=O)n2c1 (centres undefined),9.2 µM (active) and 5.9 µM (active),10.3 µM (active) and 9.34 µM (active),–,inactive,inactive,–,–,-14.6% (inactive),inactive,inactive,inactive,inactive,–,inactive
COc1cc2c(Oc3ccc(NC(=O)C4(C(=O)Nc5ccc(F)cc5)CC4)cc3F)ccnc2cc1OCCCN1CCOCC1,inactive and 2.6 nM (active),0.0037 µM (active),–,1.48 µM (active),–,–,–,–,2.82 µM (active),13.2 µM (active),1.66 µM (active),2.35 µM (active),3.16 µM (active),5.9 µM (active)
CC[C@H](C=C[C@@H](C)[C@H]1CC[C@H]2[C@@H]3CC=C4C[C@@H](O)CC[C@]4(C)[C@@H]3CC[C@]12C)C(C)C,inactive,inactive,–,inactive,inactive,inactive,inactive,10.2% (inactive),inactive,7.24 µM (active),inactive,inactive,–,inactive
COc1ccc(-c2nc(N3CCOCC3)c3sc(CN(C)c4ncc(C(=O)NO)cn4)cc3n2)cn1,0.0148 µM (active),0.0093 µM (active),–,0.0209 µM (active),0.0118 µM (active),0.0074 µM (active),0.0132 µM (active),–,0.0891 µM (active),0.0166 µM (active),–,0.0187 µM (active),0.355 µM (active),0.0235 µM (active)
COc1cc2ncnc(Nc3ccc(F)c(Cl)c3)c2cc1OCCCN1CCOCC1,4.22 µM (active),6.68 µM (active) and 3.66 µM (active),inactive,–,38.2 µM (active),42.9 µM (active),–,–,inactive,–,–,inactive,–,–
CCCc1nc2c(C)cc(-c3nc4ccccc4n3C)cc2n1Cc1ccc(-c2ccccc2C(=O)O)cc1,750 nM (active) and inactive,inactive,–,inactive,inactive,inactive,inactive,3.79% (inactive) and 0.0088% (inactive),inactive,inactive,inactive,–,–,inactive
O=C(N[C@@H](c1ccccc1)[C@@H]1CCCCN1)c1cccc(C(F)(F)F)c1Cl,16.6 µM (active),16.6 µM (active),–,inactive,–,–,–,–,8.91 µM (active),inactive,–,–,28.2 µM (active),inactive
Cc1cc2cc3c(C)cc(=O)oc3c(C)c2o1,inactive,inactive,–,inactive,inactive,inactive,inactive,–,inactive,inactive,inactive,inactive,–,inactive
CC(C)C(=O)Nc1ncc(-c2cc(C(F)F)nn2-c2c(Cl)cccc2Cl)s1,18.6 µM (active),13 µM (active),inactive,–,–,–,–,–,22.4 µM (active),–,–,–,–,–
Cc1cc(Nc2ncc(Cl)c(Nc3ccccc3S(=O)(=O)C(C)C)n2)c(OC(C)C)cc1C1CCNCC1,2.59 µM (active),2.31 µM (active) and 2.35 µM (active),–,–,14.8 µM (active),–,16.6 µM (active),–,2.24 µM (active),13.2 µM (active),23.4 µM (active),26.3 µM (active),15.8 µM (active),18.6 µM (active)
CC1=CC(=O)c2ccccc2C1=O,7.42 µM (active),4.68 µM (active),–,inactive,16.6 µM (active),–,–,13.5% (inactive),inactive,inactive,–,inactive,–,inactive

# — PubChem BioAssay (NCATS)
